# Among all 200,000 compounds or so, about 18,000 (9%) were called active. The entries come from a sample that favours actives as a whole. Values without a mark were called inactive. No stated cut-off is given here; in the data, active means inhibition above about 50%; inactive means the rest.
# Test: antileishmanial activity against promastigotes – primary screen (AID 1063);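 further: promastigotes grown with compound for 44 hours at 28 °C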
# Conditions: Leishmania major promastigotes, resazurin fluorescence viability; at 10 µM; hits give high values
row,Structure (SMILES),inhibition
1,O=C(NC(=S)Nc1ccc(S(=O)(=O)N2CCOCC2)cc1)c1ccccc1[N+](=O)[O-],5.68%
2,O=C(CCN1C(=O)C2C3C=CC(C3)C2C1=O)Oc1ccc2ccccc2c1 (configuration not stated),24%
3,CCn1c(/C=C/c2ccc([N+](=O)[O-])o2)nc2ccccc2c1=O,100% (active)
4,N=c1c2c3c(sc2ncn1CCCN1CCOCC1)CCCCC3,90.5% (active)
5,O=C(NCC1CCCO1)c1ccc2ccccc2n1 (configuration not stated),-4.29%
6,CCn1c(-c2ccncc2)n[nH]c1=S,-0.2%
7,O=C(Nn1cnc2ccccc2c1=O)c1ccccc1,-0.77%
8,O=C(CCc1nnc(CCCCc2ccccc2)o1)NC(c1cccnc1)C(F)(F)F (configuration not stated),11.3%
9,COc1cccc(N(C(=O)C2COc3ccccc3O2)C(C(=O)NC2CCCCC2)c2ccc(O)cc2)c1 (configuration not stated),98.3% (active)
10,CC(C)(C)n1ncc2c(=O)n(Cc3ccc(Cl)cc3)cnc21,0.21%
11,CC(CN1CCOCC1)c1ccccc1 (configuration not stated),5.49%
12,O=C(Nc1ccc2c(c1)OCCO2)c1ccc(Cl)c(S(=O)(=O)N2CCCCC2)c1,-0.95%
13,Nc1cccc(CCc2nc3ccccc3[nH]2)c1,-2.96%
14,O=C(NC1CCN(Cc2ccccc2)CC1)c1ccccc1F,62.4% (active)
15,COC(=O)C1=C(N)Oc2c(oc(CO)cc2=O)C1c1c(F)cccc1Cl (configuration not stated),10.5%
16,COc1cccc(C(=O)Nc2cccnc2)c1OC,-4.33%
17,N#Cc1c(-c2ccc(Cl)cc2)c2c([nH]c1=S)CCCC2,-2.73%
18,COC(=O)c1ccc(CSc2nc3ccccc3c(=O)n2-c2cccc(OC)c2)o1,46.8%
19,c1ccc(-c2ccccc2OCCN2CCCCC2)cc1,8.2%
20,CN(C(=O)COc1ccccc1)c1nnc(-c2ccncc2)s1,-4.81%
21,Cc1[nH]c2ccccc2c1C(=O)COC(=O)c1c(-c2ccccc2)noc1C,95.7% (active)
22,Cc1ccc(NC(=S)N/N=C2/CCCc3c(C)cc(C)cc32)cc1,-7.12%
23,Cc1csc(NC(=S)Nc2cccc(Cl)c2)n1,9.23%
24,COc1cc(C)c(C(C)C)cc1S(=O)(=O)n1ccnc1,97.8% (active)
25,O=C(Nc1ccc(F)c([N+](=O)[O-])c1)C1CC(=O)N(Cc2ccccc2)C1 (configuration not stated),8.12%
26,COc1ccc(Sc2nc(-c3ccccc3)ncc2OC)cc1,-4.44%
27,S=C1Nc2cc(Cl)ccc2Sc2ccccc21,-5.54%
